Source: PubChem
Autofluor counter: counter-screen for toxin protease inhibitors: compound fluorescence; compound autofluorescence counterscreen, microsphere flow cytometry; active compounds read high; fluorescence intensity (concentration not given with the values); 3.1% of 360,000 active; in the data active = fluorescence intensity above about 16000; inconclusive = no clear call, values can overlap the other calls
BoNT-F LC inh: BoNT F light chain protease inhibition; inhibition, % at 10 µM; Multiplex microsphere protease cleavage assay, flow cytometry; 0.22% of 360,000 active; AID 588497; in the data active = inhibition above about 35%, passing the limit was not always enough; inconclusive = no clear call, values can overlap the other calls; note: plate controls were buffer without enzyme for full effect and enzyme alone for no effect
BoNT-A LC inh2: blocks Botulinum neurotoxin A light chain protease; AID 588499; inhibition, % at 10 µM; multiplex microsphere protease substrate cleavage, flow cytometry; 0.17% of 360,000 active; note: plate controls were buffer without enzyme for full effect and enzyme alone for no effect
Anthrax LF inh2: blocks Bacillus anthracis lethal factor protease. AID 588501. P15917. inhibition, % at 10 µM. multiplex microsphere protease cleavage assay, LF. 0.12% of 360,000 active; note: plate controls were buffer without enzyme for full effect and enzyme alone for no effect
Target sequence (P15917 whole entry, looked up): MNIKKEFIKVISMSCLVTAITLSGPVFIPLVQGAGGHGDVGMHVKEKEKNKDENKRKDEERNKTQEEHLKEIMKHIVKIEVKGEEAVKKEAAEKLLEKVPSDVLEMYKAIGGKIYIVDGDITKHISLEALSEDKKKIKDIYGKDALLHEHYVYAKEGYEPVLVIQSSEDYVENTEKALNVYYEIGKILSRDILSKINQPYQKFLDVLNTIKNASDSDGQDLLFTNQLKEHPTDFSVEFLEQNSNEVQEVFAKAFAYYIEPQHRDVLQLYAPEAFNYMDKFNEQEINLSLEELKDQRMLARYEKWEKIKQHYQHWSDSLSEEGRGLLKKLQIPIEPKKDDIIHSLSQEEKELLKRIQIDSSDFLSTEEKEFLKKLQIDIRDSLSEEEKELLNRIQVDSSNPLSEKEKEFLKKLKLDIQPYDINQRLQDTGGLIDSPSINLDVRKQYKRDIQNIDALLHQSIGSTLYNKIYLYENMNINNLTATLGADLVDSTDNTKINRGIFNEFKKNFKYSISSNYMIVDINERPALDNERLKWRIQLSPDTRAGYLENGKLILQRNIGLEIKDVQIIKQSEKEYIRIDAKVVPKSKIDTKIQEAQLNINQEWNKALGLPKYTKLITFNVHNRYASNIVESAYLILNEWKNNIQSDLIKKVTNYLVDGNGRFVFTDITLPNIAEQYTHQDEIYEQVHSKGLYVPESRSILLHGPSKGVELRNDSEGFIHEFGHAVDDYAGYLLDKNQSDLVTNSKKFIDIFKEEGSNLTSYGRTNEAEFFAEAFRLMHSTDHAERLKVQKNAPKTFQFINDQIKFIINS
An asterisk follows results filed as active; ? = inconclusive. Rows were chosen to be rich in hits. Some 3.5% of all compounds tested hit in one or more screens of this group. Cut-off read from the data, not from the text of the source, unless noted: active = inhibition above about 30%; inconclusive = no clear call, values can overlap the other calls; inactive = below that.

SMILES	Autofluor counter	BoNT-F LC inh	BoNT-A LC inh2	Anthrax LF inh2
O=C(Nc1cccc(O)c1)c1ccc(Br)cc1	21990*	4	3	-7
CCN(CC)Cc1cc(Oc2ccc(O)c(CN(CC)CC)c2)ccc1O	4455	-11	-1	-10
COc1cccc(NC(=O)COC(=O)c2ccc(S(=O)(=O)NCc3ccco3)cc2)c1	23475*	-9	-3	-1
O=C(NC1CCCCCC1)c1ccc(S(=O)(=O)NCc2ccco2)cc1	23471*	-1	-1	-1
CCc1nc2oc3ccc(C)cc3c(=O)c2cc1C(=O)OC	3601	-2	0	-4
Nc1nonc1-c1noc(CCCOc2ccc(Cl)cc2Cl)n1	22747*	-2	?	-2
CCc1ccc(OCC(=O)Nc2cc(S(=O)(=O)CC)ccc2O)cc1	17897*	4	4	0
O=C(C1CCCCC1)N1C[C@@H](O)[C@H](n2cc(-c3ccc(F)cc3)nn2)C[C@@H]1c1ccc(Cl)cc1	3249	0	0	-2
CC(C)(C)n1nnnc1C(c1cc2ccccc2o1)N1CCCCC1 (configuration not stated)	5472	0	0	3
O=C(Nc1ccn(CCCNCC2CCCO2)c(=O)n1)OCc1ccccc1 (configuration not stated)	3456	-4	0	8
COc1ccccc1-n1cc(C(=O)NCC(=O)N2CCN(c3ccccc3)CC2)c2ccccc2c1=O	24097*	-4	-3	1
NC(=O)CSc1nnc(Cc2cccs2)n1C1CCCCC1	19288*	0	2	3
Cc1ccc([C@H]2C[C@H](O)[C@@H](n3cc(COC(=O)c4ccccc4)nn3)CN2C(=O)c2cccs2)cc1	2945	-2	0	0
O=C(Cn1nc(-c2cccc(Cl)c2)ccc1=O)Nc1cccnc1	23773*	-2	?	-8
C[C@@H]1CN([C@H](C)CO)C(=O)CCCn2nncc2CO[C@H]1CN(C)Cc1ccc2c(c1)OCCO2	2935	0	0	-4
COc1cccc(NS(=O)(=O)c2ccc(NC(C)=O)cc2)c1	23977*	1	?	2
COc1ccc(CN(C)C(=O)Cc2ccc(OC)c(S(=O)(=O)N3CCOCC3)c2)cc1	6037	8	1	6
O=C(Nc1ccccc1C(=O)NCc1ccccc1)c1ccco1	4060	-12	1	1
CCOC(=O)N1CCC(NC(=O)CSCc2nc(-c3ccc(OC)c(OC)c3)oc2C)CC1	20515*	-3	?	0
CCOC(=O)c1c(-c2cccs2)csc1NC(=O)CN(CC)CC	22950*	-1	-2	-6
CCCCCCNC(=O)CCNC(=O)c1cc(OC)c(OC)c(OC)c1	22280*	0	0	1
Cc1ccc(SC[C@H](C)CN2CCC(NC(=O)OCc3ccccc3)CCC2=O)cc1 (some centres not stated)	4208	6	0	-3
Cc1cccc(-n2c(N)cc(=O)nc2SCC(=O)Nc2cc(C)on2)c1	2379	7	0	1
O=C(CCCn1c(=S)[nH]c2cc3c(cc2c1=O)OCO3)NC1CC1	22975*	-2	-1	-1
CS(=O)(=O)N(CC(=O)NC1CCCCC1)Cc1ccc(Cl)cc1	17256*	-5	-3	-4
SMILES	Autofluor counter	BoNT-F LC inh	BoNT-A LC inh2	Anthrax LF inh2
CCCCCCCCC(c1nc2ccccc2[nH]1)N1CCN=C(c2ccccc2)C1=O (configuration not stated)	4329	-7	-1	2
CC(=O)Nc1ccc(-c2noc(-c3csc([C@@H]4C[C@H](O)[C@@H](CO)O4)n3)n2)cc1	3897	-7	0	-2
COc1ccccc1N1CCN(C(=O)C2CCC(Cn3c(=S)[nH]c4ccccc4c3=O)CC2)CC1 (configuration not stated)	17156*	-8	-3	2
O=C(Nc1ccncc1)c1ccc(Cl)c(S(=O)(=O)N2CCCCC2)c1	?	16	5	1
COc1ccc(N2C(=O)C(CC(=O)O)S/C2=N\N=C\c2cccs2)cc1 (configuration not stated)	3074	43*	3	3
Cc1nc(NC(=S)NC(=O)c2cccs2)sc1C(=O)N(C)C	22794*	-1	-2	0
CCOC(=O)c1c(NC(=O)C(NCCN(C)C)c2ccccc2)sc2c1CCCC2 (configuration not stated)	4787	-6	-2	-2
O=C1CC[C@@H](C(=O)N2CSC[C@@H]2C(=O)Nc2cccc(C(F)(F)F)c2)N1	3554	-9	0	-3
COc1ccc(CCN2C(=O)CCC3=C2CCCC3=O)cc1OC	6297	-5	0	-7
CCn1c(Cc2ccccc2)nnc1SCC(=O)Nc1ccc2c(c1)OCCO2	17692*	19	?	-16
O=c1[nH]ncc(N/N=C/c2ccccc2)c1Cl	15870	1	1	2
CCOC(=O)c1[nH]c(C)c(C(=O)NC(C)CC)c1C (configuration not stated)	5433	-4	0	1
CCc1ccc(/C=N/NC(=O)Cc2ccc(OC)c(OC)c2)s1	6352	-9	-1	2
CCOC(=O)C1CCCN(CCC(=O)Nc2ccccc2)C1 (configuration not stated)	?	-5	-1	-1
CCOC(=O)CSc1nnc(CNC(=O)c2ccc(OC)cc2OC)n1C	16030	1	?	1
